# Assays:
# Experiment in all cases: DAPPL (digital affinity profiling via proximity ligation, sequencing); 10 mM Tris-HCl pH 7.5, 50 mM NaCl, 1 mM DTT, 4% glycerol, room temperature, 30 min; GST-TFs on glutathione beads, 16-mer random dsDNA library, 0.1% formaldehyde crosslink after washing; high values mean tight binding
# [1] = target: T1, FEV (Homo sapiens, UniProt Q99581 1-238); settings: protein: recombinant; tags: N-terminal GST; dsDNA, one strand shown
# T1 sequence: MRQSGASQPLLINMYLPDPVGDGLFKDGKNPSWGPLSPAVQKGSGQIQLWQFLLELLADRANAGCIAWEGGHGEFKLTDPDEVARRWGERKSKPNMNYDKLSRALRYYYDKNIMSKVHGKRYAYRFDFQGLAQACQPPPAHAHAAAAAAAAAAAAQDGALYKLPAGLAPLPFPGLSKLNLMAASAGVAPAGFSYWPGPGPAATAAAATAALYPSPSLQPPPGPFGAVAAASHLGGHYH
# Outline: (§1)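 GST fusions of human transcription factors were expressed in yeast and captured with glutathione beads. Once given DNA barcodes and pooled alongside a tag-only sample, they were incubated for 30 min at room temperature with 200 nmole of a random double-stranded 16-mer DNA library in Tris/NaCl/DTT/glycerol buffer, then washed, crosslinked (0.1% formaldehyde), proximity-ligated, PCR-amplified and sequenced on an Illumina NextSeq500. The binding signal of each hexamer is its read frequency for a factor divided by its frequency for the tag-only sample.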
# [2] = target: ETV5 (Homo sapiens, UniProt P41161 1-510); settings: protein: recombinant; tags: N-terminal GST; dsDNA, one strand shown
# Outline: as §1
# [3] = target: HSF1 (Homo sapiens, UniProt Q00613 1-529); settings: protein: recombinant; tags: N-terminal GST; chain copies: 3; dsDNA, one strand shown
# Outline: as §1
# [4] = target: T2, SPIC (Homo sapiens, UniProt Q8N5J4 1-248); settings: protein: recombinant; tags: N-terminal GST; dsDNA, one strand shown
# T2 sequence: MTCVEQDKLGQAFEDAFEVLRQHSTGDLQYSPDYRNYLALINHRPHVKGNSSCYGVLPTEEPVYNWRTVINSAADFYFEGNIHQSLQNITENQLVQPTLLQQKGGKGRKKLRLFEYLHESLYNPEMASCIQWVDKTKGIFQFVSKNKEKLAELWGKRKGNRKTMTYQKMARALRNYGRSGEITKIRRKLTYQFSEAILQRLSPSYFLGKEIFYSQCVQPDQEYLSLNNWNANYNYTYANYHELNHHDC
# Outline: as §1
# [5] = target: ELF4 (Homo sapiens, UniProt Q99607 1-663); settings: protein: recombinant; tags: N-terminal GST; dsDNA, one strand shown
# Outline: as §1
# [6] = target: T3, ELK4 (Homo sapiens, UniProt P28324-2 1-405); settings: protein: recombinant; tags: N-terminal GST; dsDNA, one strand shown
# T3 sequence: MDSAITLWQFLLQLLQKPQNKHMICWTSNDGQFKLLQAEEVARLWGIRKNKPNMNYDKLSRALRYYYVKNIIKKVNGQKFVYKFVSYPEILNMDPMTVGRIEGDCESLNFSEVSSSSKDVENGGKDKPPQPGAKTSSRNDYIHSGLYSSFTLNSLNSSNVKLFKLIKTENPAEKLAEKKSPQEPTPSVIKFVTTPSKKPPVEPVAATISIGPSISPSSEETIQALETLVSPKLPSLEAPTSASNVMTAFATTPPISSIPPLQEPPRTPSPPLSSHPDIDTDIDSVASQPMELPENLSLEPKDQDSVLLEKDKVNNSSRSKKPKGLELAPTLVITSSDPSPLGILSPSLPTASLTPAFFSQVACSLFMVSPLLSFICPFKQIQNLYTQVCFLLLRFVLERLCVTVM
# Outline: as §1
# [7] = target: T4, ELF3 (Homo sapiens, UniProt P78545 1-371); settings: protein: recombinant; tags: N-terminal GST; dsDNA, one strand shown
# T4 sequence: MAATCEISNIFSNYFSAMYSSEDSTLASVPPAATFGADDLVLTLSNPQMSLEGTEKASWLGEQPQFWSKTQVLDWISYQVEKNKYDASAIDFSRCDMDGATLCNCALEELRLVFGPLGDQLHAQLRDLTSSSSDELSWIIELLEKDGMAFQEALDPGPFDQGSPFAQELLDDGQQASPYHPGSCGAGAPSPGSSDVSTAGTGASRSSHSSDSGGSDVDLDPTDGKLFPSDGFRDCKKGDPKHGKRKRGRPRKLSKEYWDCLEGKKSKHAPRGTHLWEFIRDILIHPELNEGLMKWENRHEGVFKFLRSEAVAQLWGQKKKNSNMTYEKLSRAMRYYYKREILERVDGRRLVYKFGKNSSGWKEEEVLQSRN
# Outline: as §1
# [8] = target: CRX (Homo sapiens, UniProt O43186 1-299); settings: protein: recombinant; tags: N-terminal GST; dsDNA, one strand shown
# Outline: as §1
# [9] = target: ETV1 (Homo sapiens, UniProt P50549 1-477); settings: protein: recombinant; tags: N-terminal GST; dsDNA, one strand shown
# Outline: as §1
# [10] = target: T5, ERF (Homo sapiens, UniProt P50548 1-548); settings: protein: recombinant; tags: N-terminal GST; dsDNA, one strand shown
# T5 sequence: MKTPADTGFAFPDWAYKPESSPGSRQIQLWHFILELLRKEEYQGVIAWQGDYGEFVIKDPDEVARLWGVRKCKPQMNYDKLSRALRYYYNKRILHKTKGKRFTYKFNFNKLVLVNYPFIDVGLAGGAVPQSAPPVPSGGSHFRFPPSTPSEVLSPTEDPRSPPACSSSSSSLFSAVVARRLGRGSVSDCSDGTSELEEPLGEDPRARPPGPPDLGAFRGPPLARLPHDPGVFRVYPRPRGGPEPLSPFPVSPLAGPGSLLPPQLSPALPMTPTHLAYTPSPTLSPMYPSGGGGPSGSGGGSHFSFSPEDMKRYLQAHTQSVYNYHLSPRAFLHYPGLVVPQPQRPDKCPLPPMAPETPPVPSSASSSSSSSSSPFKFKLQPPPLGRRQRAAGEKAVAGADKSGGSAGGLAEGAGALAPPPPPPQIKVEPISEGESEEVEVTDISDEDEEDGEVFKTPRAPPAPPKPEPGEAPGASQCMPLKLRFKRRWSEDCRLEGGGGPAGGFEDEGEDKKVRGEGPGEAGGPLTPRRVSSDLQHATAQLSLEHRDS
# Outline: as §1
# [11] = target: T6, ETV3L (Homo sapiens, UniProt Q6ZN32 1-361); settings: protein: recombinant; tags: N-terminal GST; dsDNA, one strand shown
# T6 sequence: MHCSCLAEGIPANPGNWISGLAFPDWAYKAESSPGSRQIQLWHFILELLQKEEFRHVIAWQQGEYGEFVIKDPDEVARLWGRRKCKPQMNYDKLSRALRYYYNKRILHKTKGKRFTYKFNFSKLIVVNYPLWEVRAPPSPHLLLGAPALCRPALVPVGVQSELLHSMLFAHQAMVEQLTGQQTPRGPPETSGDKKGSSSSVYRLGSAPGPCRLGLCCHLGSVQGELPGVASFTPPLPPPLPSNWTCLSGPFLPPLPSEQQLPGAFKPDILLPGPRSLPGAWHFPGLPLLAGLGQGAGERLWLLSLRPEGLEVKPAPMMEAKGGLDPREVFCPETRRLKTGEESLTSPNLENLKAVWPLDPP
# Outline: as §1
# [12] = target: T7, ETS2 (Homo sapiens, UniProt P15036 1-469); settings: protein: recombinant; tags: N-terminal GST; dsDNA, one strand shown
# T7 sequence: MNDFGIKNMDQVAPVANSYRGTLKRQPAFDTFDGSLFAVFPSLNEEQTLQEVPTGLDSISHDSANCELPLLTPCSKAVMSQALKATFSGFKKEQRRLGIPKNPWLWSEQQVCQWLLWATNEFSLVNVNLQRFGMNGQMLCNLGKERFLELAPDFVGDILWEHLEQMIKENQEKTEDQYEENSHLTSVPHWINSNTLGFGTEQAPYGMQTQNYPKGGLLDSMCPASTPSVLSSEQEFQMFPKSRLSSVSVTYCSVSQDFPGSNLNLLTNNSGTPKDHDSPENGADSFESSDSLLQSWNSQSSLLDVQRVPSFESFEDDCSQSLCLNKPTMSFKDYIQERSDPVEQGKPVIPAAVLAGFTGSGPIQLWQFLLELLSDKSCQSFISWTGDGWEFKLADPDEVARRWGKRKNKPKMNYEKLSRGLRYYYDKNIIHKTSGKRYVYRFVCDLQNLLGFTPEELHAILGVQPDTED
# Outline: as §1
# [13] = target: T8, SPDEF (Homo sapiens, UniProt O95238 1-335); settings: protein: recombinant; tags: N-terminal GST; dsDNA, one strand shown
# T8 sequence: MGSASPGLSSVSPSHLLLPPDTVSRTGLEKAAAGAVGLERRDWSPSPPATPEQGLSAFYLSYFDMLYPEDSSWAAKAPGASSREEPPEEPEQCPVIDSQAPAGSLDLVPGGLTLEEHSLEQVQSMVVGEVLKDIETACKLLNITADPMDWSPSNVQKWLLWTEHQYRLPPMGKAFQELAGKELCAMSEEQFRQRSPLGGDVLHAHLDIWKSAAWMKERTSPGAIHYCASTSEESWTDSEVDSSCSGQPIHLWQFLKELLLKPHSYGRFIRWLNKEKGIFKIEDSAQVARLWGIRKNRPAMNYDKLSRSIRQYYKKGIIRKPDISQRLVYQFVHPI
# Outline: as §1
# [14] = target: T9, ETV7 (Homo sapiens, UniProt Q9Y603 1-341); settings: protein: recombinant; tags: N-terminal GST; dsDNA, one strand shown
# T9 sequence: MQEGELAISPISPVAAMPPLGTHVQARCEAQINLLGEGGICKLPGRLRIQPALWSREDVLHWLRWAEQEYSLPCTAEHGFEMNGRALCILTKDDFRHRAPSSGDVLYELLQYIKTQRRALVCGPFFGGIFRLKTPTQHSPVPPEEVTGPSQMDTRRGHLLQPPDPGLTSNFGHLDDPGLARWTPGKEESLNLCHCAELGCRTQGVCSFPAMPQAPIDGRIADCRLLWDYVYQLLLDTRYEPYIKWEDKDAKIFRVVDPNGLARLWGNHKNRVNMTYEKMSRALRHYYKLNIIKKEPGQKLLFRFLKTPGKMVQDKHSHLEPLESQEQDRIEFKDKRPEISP
# Outline: as §1
# [15] = target: T10, ELF5 (Homo sapiens, UniProt Q9UKW6-2 1-255); settings: protein: recombinant; tags: N-terminal GST; dsDNA, one strand shown
# T10 sequence: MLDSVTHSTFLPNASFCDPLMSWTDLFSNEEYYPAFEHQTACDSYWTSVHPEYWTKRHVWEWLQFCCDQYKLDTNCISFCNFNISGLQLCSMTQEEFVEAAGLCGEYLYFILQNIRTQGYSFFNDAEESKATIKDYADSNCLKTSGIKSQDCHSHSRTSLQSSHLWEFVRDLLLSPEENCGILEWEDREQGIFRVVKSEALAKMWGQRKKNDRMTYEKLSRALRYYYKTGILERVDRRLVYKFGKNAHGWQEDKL
# Outline: as §1
# [16] = target: T11, ETV3 (Homo sapiens, UniProt P41162-2 1-143); settings: protein: recombinant; tags: N-terminal GST; dsDNA, one strand shown
# T11 sequence: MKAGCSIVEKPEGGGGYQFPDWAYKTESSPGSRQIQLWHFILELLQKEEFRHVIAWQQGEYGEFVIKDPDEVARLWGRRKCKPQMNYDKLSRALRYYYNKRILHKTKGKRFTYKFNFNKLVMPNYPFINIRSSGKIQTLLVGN
# Outline: as §1
# [17] = target: ETV6 (Homo sapiens, UniProt P41212 1-452); settings: protein: recombinant; tags: N-terminal GST; dsDNA, one strand shown
# Outline: as §1
# Sequence of HSF1 (Q00613 whole entry): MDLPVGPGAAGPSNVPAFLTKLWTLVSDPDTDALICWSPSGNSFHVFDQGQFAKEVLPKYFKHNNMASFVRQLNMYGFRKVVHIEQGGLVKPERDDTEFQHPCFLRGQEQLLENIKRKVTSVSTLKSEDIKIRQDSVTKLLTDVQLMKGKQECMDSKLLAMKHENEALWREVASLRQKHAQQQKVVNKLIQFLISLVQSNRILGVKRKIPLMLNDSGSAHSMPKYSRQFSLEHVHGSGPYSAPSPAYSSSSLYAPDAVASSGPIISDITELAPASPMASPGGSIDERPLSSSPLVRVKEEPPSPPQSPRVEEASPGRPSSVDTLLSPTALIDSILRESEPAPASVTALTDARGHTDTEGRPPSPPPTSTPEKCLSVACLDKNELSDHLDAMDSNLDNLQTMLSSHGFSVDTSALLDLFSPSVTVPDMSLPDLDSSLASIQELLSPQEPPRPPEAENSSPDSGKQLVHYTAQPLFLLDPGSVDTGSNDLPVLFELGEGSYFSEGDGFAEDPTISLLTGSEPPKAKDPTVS
# Sequence of ETV6 (P41212 whole entry): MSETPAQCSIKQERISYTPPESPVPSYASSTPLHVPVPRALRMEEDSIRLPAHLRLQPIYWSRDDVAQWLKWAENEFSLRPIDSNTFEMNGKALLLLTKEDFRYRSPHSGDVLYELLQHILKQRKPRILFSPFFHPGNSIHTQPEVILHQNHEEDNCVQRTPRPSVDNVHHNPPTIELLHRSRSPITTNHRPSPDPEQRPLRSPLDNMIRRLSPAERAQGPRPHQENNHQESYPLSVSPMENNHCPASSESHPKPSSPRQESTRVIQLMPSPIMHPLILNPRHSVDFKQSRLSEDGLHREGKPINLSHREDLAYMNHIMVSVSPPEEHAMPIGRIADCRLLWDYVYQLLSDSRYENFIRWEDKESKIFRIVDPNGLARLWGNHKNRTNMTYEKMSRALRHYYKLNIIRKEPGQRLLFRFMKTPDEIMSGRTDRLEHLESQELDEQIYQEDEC
# Sequence of CRX (O43186 whole entry): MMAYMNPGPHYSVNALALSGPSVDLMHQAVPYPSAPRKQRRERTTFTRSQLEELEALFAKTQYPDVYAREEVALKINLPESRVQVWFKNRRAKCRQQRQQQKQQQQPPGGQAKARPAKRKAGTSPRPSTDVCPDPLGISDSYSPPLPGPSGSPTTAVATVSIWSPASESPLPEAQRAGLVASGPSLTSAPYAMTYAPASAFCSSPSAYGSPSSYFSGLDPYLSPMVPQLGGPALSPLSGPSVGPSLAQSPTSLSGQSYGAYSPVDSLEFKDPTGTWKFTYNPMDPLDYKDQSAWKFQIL
# Sequence of ETV5 (P41161 whole entry): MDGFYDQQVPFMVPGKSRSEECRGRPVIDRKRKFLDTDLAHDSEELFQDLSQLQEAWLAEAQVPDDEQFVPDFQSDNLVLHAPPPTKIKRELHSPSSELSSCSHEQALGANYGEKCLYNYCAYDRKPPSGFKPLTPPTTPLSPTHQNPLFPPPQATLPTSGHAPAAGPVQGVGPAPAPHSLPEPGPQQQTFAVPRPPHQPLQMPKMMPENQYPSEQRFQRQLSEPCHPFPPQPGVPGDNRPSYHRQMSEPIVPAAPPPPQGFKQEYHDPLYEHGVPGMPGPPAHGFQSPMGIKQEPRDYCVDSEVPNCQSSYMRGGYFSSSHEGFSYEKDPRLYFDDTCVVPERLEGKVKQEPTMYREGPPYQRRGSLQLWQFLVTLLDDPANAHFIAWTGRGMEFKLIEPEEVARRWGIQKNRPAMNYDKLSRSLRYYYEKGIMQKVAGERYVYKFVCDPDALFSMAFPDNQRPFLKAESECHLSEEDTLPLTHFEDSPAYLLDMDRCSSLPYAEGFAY
# Sequence of ELF4 (Q99607 whole entry): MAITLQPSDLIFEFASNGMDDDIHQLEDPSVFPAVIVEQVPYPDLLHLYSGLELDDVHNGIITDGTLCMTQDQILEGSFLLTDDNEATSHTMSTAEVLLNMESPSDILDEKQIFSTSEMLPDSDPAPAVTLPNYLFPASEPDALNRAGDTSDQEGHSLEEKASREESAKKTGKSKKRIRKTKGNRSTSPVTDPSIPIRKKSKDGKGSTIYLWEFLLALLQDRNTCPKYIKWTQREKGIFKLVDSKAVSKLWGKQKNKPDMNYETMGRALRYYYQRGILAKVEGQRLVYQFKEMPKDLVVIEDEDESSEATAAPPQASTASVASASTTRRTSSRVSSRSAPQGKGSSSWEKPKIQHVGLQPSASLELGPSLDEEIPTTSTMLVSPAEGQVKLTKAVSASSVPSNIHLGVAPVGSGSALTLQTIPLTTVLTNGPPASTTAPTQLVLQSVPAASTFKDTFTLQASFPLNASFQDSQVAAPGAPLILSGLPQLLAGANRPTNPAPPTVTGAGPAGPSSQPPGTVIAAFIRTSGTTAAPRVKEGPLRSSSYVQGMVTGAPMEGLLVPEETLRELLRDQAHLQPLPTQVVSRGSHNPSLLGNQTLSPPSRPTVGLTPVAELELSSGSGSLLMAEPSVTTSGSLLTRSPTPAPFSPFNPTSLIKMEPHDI
# Sequence of ETV1 (P50549 whole entry): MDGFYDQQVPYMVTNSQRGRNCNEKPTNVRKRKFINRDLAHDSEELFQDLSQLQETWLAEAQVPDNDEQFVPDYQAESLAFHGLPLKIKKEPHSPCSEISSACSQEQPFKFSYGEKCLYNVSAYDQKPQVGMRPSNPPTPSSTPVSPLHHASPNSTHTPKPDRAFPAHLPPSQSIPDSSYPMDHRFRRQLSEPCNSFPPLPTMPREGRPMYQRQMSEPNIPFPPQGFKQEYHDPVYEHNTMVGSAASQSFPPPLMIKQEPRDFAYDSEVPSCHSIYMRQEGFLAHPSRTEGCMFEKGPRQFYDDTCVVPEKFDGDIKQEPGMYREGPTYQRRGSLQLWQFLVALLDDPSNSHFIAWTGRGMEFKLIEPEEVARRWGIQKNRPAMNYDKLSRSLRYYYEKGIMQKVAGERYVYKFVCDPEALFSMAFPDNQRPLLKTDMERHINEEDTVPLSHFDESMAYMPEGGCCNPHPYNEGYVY
sequence,measurement,setting,value
ACTAAG,binding signal,[1],"1.02 fold enrichment (6-mer frequency, TF over GST control)"
same,binding signal,[2],"1.04 fold enrichment (6-mer frequency, TF over GST control)"
same,binding signal,[3],"1.32 fold enrichment (6-mer frequency, TF over GST control)"
same,binding signal,[4],"1.19 fold enrichment (6-mer frequency, TF over GST control)"
same,binding signal,[5],"1.1 fold enrichment (6-mer frequency, TF over GST control)"
same,binding signal,[6],"1.02 fold enrichment (6-mer frequency, TF over GST control)"
same,binding signal,[7],"1.11 fold enrichment (6-mer frequency, TF over GST control)"
same,binding signal,[8],"1.76 fold enrichment (6-mer frequency, TF over GST control)"
same,binding signal,[9],"1.15 fold enrichment (6-mer frequency, TF over GST control)"
same,binding signal,[10],"1.04 fold enrichment (6-mer frequency, TF over GST control)"
same,binding signal,[11],"1.12 fold enrichment (6-mer frequency, TF over GST control)"
same,binding signal,[12],"1.11 fold enrichment (6-mer frequency, TF over GST control)"
same,binding signal,[13],"1.16 fold enrichment (6-mer frequency, TF over GST control)"
same,binding signal,[14],"1.14 fold enrichment (6-mer frequency, TF over GST control)"
same,binding signal,[15],"1.12 fold enrichment (6-mer frequency, TF over GST control)"
same,binding signal,[16],"1.09 fold enrichment (6-mer frequency, TF over GST control)"
same,binding signal,[17],"1.2 fold enrichment (6-mer frequency, TF over GST control)"
